According to PubChem BioAssay (NCI):
About 83,000 compounds went through this panel and 20% of them were active in at least one assay; those are over-represented in the sample as a whole.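 In brief: 96-well plates, 48 h treatment, single concentration, percent growth endpoint.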 Activity calls are given as the source filed them. How the source made its calls: active means growth percent below 10; inactive means the rest.

Experiments:
Assay in all cases: NCI-60 one-dose screen, 48 h (100 = growth as untreated, 0 = no growth, -100 = all killed)
Conditions in all cases: 10 µM unless noted
SR leukemia = tested on: SR leukemia
RPMI-8226 leukemia = tested on: RPMI-8226 leukemia
OVCAR-8 ovarian = tested on: OVCAR-8 ovarian
OVCAR-5 ovarian = tested on: OVCAR-5 ovarian
OVCAR-4 ovarian = tested on: OVCAR-4 ovarian
SK-OV-3 ovarian = tested on: SK-OV-3 ovarian
IGROV1 ovarian = tested on: IGROV1 ovarian
OVCAR-3 ovarian = tested on: OVCAR-3 ovarian
HS 578T breast = tested on: HS 578T breast
NCI/ADR-RES ovarian = tested on: NCI/ADR-RES ovarian
T-47D breast = tested on: T-47D breast
MDA-MB-435 melanoma = tested on: MDA-MB-435 melanoma
SW-620 colon = tested on: SW-620 colon
MCF7 breast = tested on: MCF7 breast
HCT-116 colon = tested on: HCT-116 colon
HCC-2998 colon = tested on: HCC-2998 colon
KM12 colon = tested on: KM12 colon
BT-549 breast = tested on: BT-549 breast

Measured: growth

COc1cc2c(cc1OC)-c1ccc3cc4c(cc3c1N(CCCN(C)C)C2)OCO4
active: HCT-116 colon 9.53%
inactive: SR leukemia 15.3% | RPMI-8226 leukemia 17.1% | OVCAR-8 ovarian 27.5% | OVCAR-5 ovarian 60% | OVCAR-4 ovarian 52.4% | SK-OV-3 ovarian 55.3% | IGROV1 ovarian 21.7% | OVCAR-3 ovarian 48% | HS 578T breast 45.5% | NCI/ADR-RES ovarian 65.4% | T-47D breast 54.6% | MDA-MB-435 melanoma 44% | SW-620 colon 25.2% | MCF7 breast 26% | HCC-2998 colon 64.6% | KM12 colon 38.4%

O=c1[nH]nc(-c2ccc(Cl)cc2)cc1Cc1ccccc1
inactive: SR leukemia 62.5% | RPMI-8226 leukemia 41.1% | OVCAR-8 ovarian 83% | OVCAR-5 ovarian 94.1% | OVCAR-4 ovarian 95.1% | SK-OV-3 ovarian 99.1% | IGROV1 ovarian 40.9% | OVCAR-3 ovarian 104% | HS 578T breast 103% | NCI/ADR-RES ovarian 98.4% | T-47D breast 84.1% | MDA-MB-435 melanoma 106% | SW-620 colon 105% | MCF7 breast 92.2% | HCT-116 colon 93% | HCC-2998 colon 113% | KM12 colon 102%

Cc1nc(Nc2cccc(NC(=O)Nc3ccc(Cl)cc3)c2)c2ccccc2n1
inactive: SR leukemia 22.1% | RPMI-8226 leukemia 66.8% | OVCAR-8 ovarian 93.9% | OVCAR-5 ovarian 106% | OVCAR-4 ovarian 47.8% | SK-OV-3 ovarian 97.8% | IGROV1 ovarian 102% | OVCAR-3 ovarian 90.7% | HS 578T breast 104% | NCI/ADR-RES ovarian 87.4% | T-47D breast 71.2% | BT-549 breast 101% | MDA-MB-435 melanoma 79.3% | SW-620 colon 46.7% | MCF7 breast 78.1% | HCT-116 colon 67.1% | HCC-2998 colon 106% | KM12 colon 69.7%

Cc1cc2c(F)c(Oc3ncnc(Nc4ccc(N5C[C@@H](C)N[C@@H](C)C5)cc4)c3C#N)cc(F)c2[nH]1
inactive: OVCAR-8 ovarian 25.6% | OVCAR-5 ovarian 103% | OVCAR-4 ovarian 16.2% | SK-OV-3 ovarian 92.8% | IGROV1 ovarian 73% | HS 578T breast 64% | NCI/ADR-RES ovarian 50.6% | MDA-MB-435 melanoma 19.9% | MCF7 breast 12.3% | HCC-2998 colon 84.1% | KM12 colon 11.9%
active: SR leukemia -26.4% | RPMI-8226 leukemia 2.98% | OVCAR-3 ovarian -29.6% | T-47D breast -1.93% | SW-620 colon 3.6%

CNC(=O)c1cc(Oc2ccc3nc(Nc4cc(Cl)cc(Cl)c4)ccc3c2)ccn1
active: SR leukemia 6.56%
inactive: RPMI-8226 leukemia 57.6% | OVCAR-8 ovarian 67.9% | OVCAR-5 ovarian 104% | OVCAR-4 ovarian 57.2% | SK-OV-3 ovarian 86.2% | IGROV1 ovarian 79.6% | OVCAR-3 ovarian 57.8% | HS 578T breast 64.5% | NCI/ADR-RES ovarian 35.6% | T-47D breast 55.6% | BT-549 breast 58.9% | MDA-MB-435 melanoma 12.8% | SW-620 colon 45.6% | MCF7 breast 38.8% | HCT-116 colon 49% | HCC-2998 colon 74.5% | KM12 colon 30.2%

COc1cc2c(cc1OC)-c1ccc3cc4c(cc3c1N(CCN1CCCC1)C2)OCO4
active: SR leukemia 1.64% | RPMI-8226 leukemia -36.2% | OVCAR-8 ovarian 6.81% | SK-OV-3 ovarian -13.5% | IGROV1 ovarian 4.12% | T-47D breast -28.3% | SW-620 colon -40.1% | MCF7 breast -6.8% | HCT-116 colon -84.5%
inactive: OVCAR-5 ovarian 30% | OVCAR-4 ovarian 33.8% | OVCAR-3 ovarian 15.3% | HS 578T breast 16.2% | NCI/ADR-RES ovarian 60.7% | MDA-MB-435 melanoma 56.4% | HCC-2998 colon 15.7% | KM12 colon 16.7%

N#Cc1c(Oc2ccc([N+](=O)[O-])cc2)nc2sc3cc(Cl)ccc3n2c1=N
inactive: SR leukemia 92.2% | RPMI-8226 leukemia 83.6% | OVCAR-8 ovarian 63.4% | OVCAR-5 ovarian 120% | OVCAR-4 ovarian 53.1% | SK-OV-3 ovarian 67.1% | IGROV1 ovarian 77.7% | OVCAR-3 ovarian 107% | HS 578T breast 41.8% | NCI/ADR-RES ovarian 86% | T-47D breast 60.2% | MDA-MB-435 melanoma 111% | SW-620 colon 93.1% | MCF7 breast 61.8% | HCT-116 colon 105% | HCC-2998 colon 117% | KM12 colon 47.7%

Cc1cc(C(c2ccccc2)c2ccccc2)ccc1NS(=O)(=O)c1ccccc1
inactive: SR leukemia 74.7% | RPMI-8226 leukemia 71% | OVCAR-8 ovarian 101% | OVCAR-5 ovarian 114% | OVCAR-4 ovarian 98.5% | SK-OV-3 ovarian 109% | IGROV1 ovarian 123% | OVCAR-3 ovarian 108% | HS 578T breast 89.8% | NCI/ADR-RES ovarian 82.8% | T-47D breast 85.6% | MDA-MB-435 melanoma 114% | SW-620 colon 101% | MCF7 breast 88.3% | HCT-116 colon 82.1% | HCC-2998 colon 104% | KM12 colon 97.7%

C=CCN1C(=O)[C@]2(SC1=S)[C@H](c1cccc(Cl)c1)CN(C)[C@]21C(=O)NC2C=CC(Cl)=C[C@H]21 (some centres not stated)
inactive: OVCAR-8 ovarian 56% | OVCAR-5 ovarian 80.5% | OVCAR-4 ovarian 49.4% | SK-OV-3 ovarian 58% | IGROV1 ovarian 48.3% | OVCAR-3 ovarian 38.4% | HS 578T breast 56% | NCI/ADR-RES ovarian 38.7% | T-47D breast 15.6% | BT-549 breast 34.1% | MDA-MB-435 melanoma 55.1% | SW-620 colon 30.8% | MCF7 breast 16.9% | HCC-2998 colon 78.2% | KM12 colon 64.1%
active: SR leukemia -22.6% | RPMI-8226 leukemia -5.81%

N#Cc1c(N)nc2c(nnn2-c2cccc(C(F)(F)F)c2)c1N
inactive: SR leukemia 83.1% | RPMI-8226 leukemia 82.4% | OVCAR-8 ovarian 89.3% | OVCAR-5 ovarian 102% | OVCAR-4 ovarian 87.5% | SK-OV-3 ovarian 84.9% | IGROV1 ovarian 81.1% | OVCAR-3 ovarian 97.9% | HS 578T breast 46.2% | NCI/ADR-RES ovarian 95.8% | T-47D breast 48.1% | MDA-MB-435 melanoma 108% | SW-620 colon 95.4% | MCF7 breast 60.1% | HCT-116 colon 97.4% | HCC-2998 colon 102% | KM12 colon 86.8%

CN(C)c1ccc(/C=C2\C=C(c3ccccc3)N(CCc3ccccc3)C2=O)cc1
active: OVCAR-4 ovarian -11.6%
inactive: SR leukemia 23.5% | RPMI-8226 leukemia 93% | OVCAR-8 ovarian 11.7% | OVCAR-5 ovarian 98.7% | SK-OV-3 ovarian 60.9% | IGROV1 ovarian 70.2% | OVCAR-3 ovarian 62.3% | HS 578T breast 19.1% | NCI/ADR-RES ovarian 48.6% | T-47D breast 82.3% | BT-549 breast 71.3% | MDA-MB-435 melanoma 95.3% | SW-620 colon 61.4% | MCF7 breast 60% | HCC-2998 colon 75.5% | KM12 colon 89.8%

Nc1nc(N)c(-c2ccc(Cl)cc2)c(/C=C/c2ccc([N+](=O)[O-])cc2)n1
inactive: SR leukemia 44% | RPMI-8226 leukemia 67% | OVCAR-8 ovarian 89.2% | OVCAR-5 ovarian 108% | OVCAR-4 ovarian 77.3% | SK-OV-3 ovarian 114% | IGROV1 ovarian 22.4% | OVCAR-3 ovarian 75.9% | HS 578T breast 60.5% | NCI/ADR-RES ovarian 68.3% | T-47D breast 84.7% | BT-549 breast 92.3% | MDA-MB-435 melanoma 41.9% | SW-620 colon 26.4% | MCF7 breast 82.2% | HCT-116 colon 48.9% | HCC-2998 colon 77.6% | KM12 colon 83.1%

Cc1ccc(NC(=O)C(Cl)Cl)cc1
inactive: SR leukemia 97.2% | RPMI-8226 leukemia 97% | OVCAR-8 ovarian 99.5% | OVCAR-5 ovarian 98.5% | OVCAR-4 ovarian 116% | SK-OV-3 ovarian 105% | IGROV1 ovarian 95.4% | OVCAR-3 ovarian 112% | HS 578T breast 102% | NCI/ADR-RES ovarian 99.9% | T-47D breast 96.6% | BT-549 breast 110% | MDA-MB-435 melanoma 107% | SW-620 colon 106% | MCF7 breast 94.6% | HCC-2998 colon 115% | KM12 colon 104%

CCCCn1c(=O)[nH]c(N)c(C(c2ccc(F)cc2)c2c(N)[nH]c(=O)n(CCCC)c2=O)c1=O
inactive: SR leukemia 42% | RPMI-8226 leukemia 50% | OVCAR-8 ovarian 66.5% | OVCAR-5 ovarian 94.4% | OVCAR-4 ovarian 64.6% | SK-OV-3 ovarian 80.6% | IGROV1 ovarian 78.8% | OVCAR-3 ovarian 54% | HS 578T breast 81.1% | NCI/ADR-RES ovarian 96.7% | T-47D breast 39.6% | MDA-MB-435 melanoma 64.7% | SW-620 colon 91.1% | MCF7 breast 46.8% | HCC-2998 colon 72.9% | KM12 colon 61.3%

O=C1NCC(=O)N(Cc2ccco2)[C@H]1Cc1ccccc1
inactive: SR leukemia 92.6% | RPMI-8226 leukemia 104% | OVCAR-8 ovarian 105% | OVCAR-5 ovarian 106% | OVCAR-4 ovarian 103% | SK-OV-3 ovarian 96.7% | IGROV1 ovarian 109% | OVCAR-3 ovarian 110% | HS 578T breast 89% | NCI/ADR-RES ovarian 104% | T-47D breast 88% | MDA-MB-435 melanoma 104% | SW-620 colon 107% | MCF7 breast 91.5% | HCT-116 colon 95.9% | HCC-2998 colon 109% | KM12 colon 103%

CCNCCNc1cc(C2CCCC2)c(C#N)c2nc3ccccc3n12
inactive: OVCAR-8 ovarian 28.6% | OVCAR-5 ovarian 71.2% | SK-OV-3 ovarian 40.5% | IGROV1 ovarian 43.7% | NCI/ADR-RES ovarian 33.1% | T-47D breast 13.8% | MDA-MB-435 melanoma 11.2% | MCF7 breast 29.6% | HCC-2998 colon 32.7% | KM12 colon 35%
active: SR leukemia -4.31% | RPMI-8226 leukemia 1.72% | OVCAR-4 ovarian -13.5% | OVCAR-3 ovarian -82% | HS 578T breast -6.97% | BT-549 breast 9.57% | SW-620 colon 8.01%

Cc1cc(NS(=O)(=O)c2ccccc2)c(OS(=O)(=O)c2ccccc2)cc1C
inactive: SR leukemia 94.6% | RPMI-8226 leukemia 84.1% | OVCAR-8 ovarian 95.1% | OVCAR-5 ovarian 114% | OVCAR-4 ovarian 106% | SK-OV-3 ovarian 108% | IGROV1 ovarian 122% | OVCAR-3 ovarian 110% | HS 578T breast 101% | NCI/ADR-RES ovarian 102% | T-47D breast 109% | MDA-MB-435 melanoma 122% | SW-620 colon 107% | MCF7 breast 93.7% | HCT-116 colon 96.1% | HCC-2998 colon 106% | KM12 colon 107%

O=c1oc2ccc(Cl)cc2cc1-c1cs/c(=N/N=C\c2ccc(Cl)cc2)n1/N=C/c1ccc(Cl)cc1
inactive: SR leukemia 83.4% | RPMI-8226 leukemia 103% | OVCAR-8 ovarian 96.5% | OVCAR-5 ovarian 107% | OVCAR-4 ovarian 98.5% | SK-OV-3 ovarian 111% | IGROV1 ovarian 108% | OVCAR-3 ovarian 106% | HS 578T breast 101% | NCI/ADR-RES ovarian 106% | T-47D breast 87.5% | MDA-MB-435 melanoma 103% | SW-620 colon 104% | MCF7 breast 95.7% | HCT-116 colon 91.9% | HCC-2998 colon 103% | KM12 colon 107%
